# The list is not random: actives were taken first. Their share in the collection is about 4%.
# HSV augment – increases HSV replication in cells | maximum fold increase | AID 1956 | HSV replication augmentation in cells, fold increase | 220,000 tested, 0.005% active; in the data active means maximum fold increase above about 1.5; inconclusive means no clear call, values can overlap the other calls; tested in PC3 cells
# ROMK mod – modulators of human ROMK potassium channel. P48048. Tet-inducible ROMK, thallium flux fluorescence; actives lie on both sides. B-score at 10 µM. 130,000 tested, 2% active. AID 1918;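 active means signal ratio slope over the read window, or its plate-corrected B-score, at least 3 SD from the plate mean, either direction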;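 further: B-score of the F/F0 ratio slope over 7 to 12 s after thallium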
# Measles CPE – protection of cells from measles virus; AID 841; protection (pct of control), % at 4 µM; 140,000 tested, 1.5% active; Measles virus-infected cells, CPE protection, absorbance; in the data active means protection mostly above about 24%, no sharp cut-off; inactive means mostly below about 26%
# Arbovirus anti – blocks arbovirus infection; arbovirus infection cell-based antiviral screen; inhibition, % at 10 µM; 200,000 tested, 0.37% active; in the data active means inhibition above about 30%
# Cl transport mod – modulators of human KCC2 chloride dependent transport; Q9H2X9; KCC2 cells, thallium flux FluoZin-2 fluorescence; B-score of Tl+ flux slope (higher = more flux/activation; lower = inhibition) at 10 µM; 190,000 tested, 2.2% active; AID 1456;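 active means thallium flux slope and its plate-corrected score both differing from the plate sample mean at a set confidence after two filtering rounds, in either direction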;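 further: slope of fluorescence scaled to starting intensity during 10 to 20 s after thallium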
# Target sequence (Q9H2X9 whole entry, looked up): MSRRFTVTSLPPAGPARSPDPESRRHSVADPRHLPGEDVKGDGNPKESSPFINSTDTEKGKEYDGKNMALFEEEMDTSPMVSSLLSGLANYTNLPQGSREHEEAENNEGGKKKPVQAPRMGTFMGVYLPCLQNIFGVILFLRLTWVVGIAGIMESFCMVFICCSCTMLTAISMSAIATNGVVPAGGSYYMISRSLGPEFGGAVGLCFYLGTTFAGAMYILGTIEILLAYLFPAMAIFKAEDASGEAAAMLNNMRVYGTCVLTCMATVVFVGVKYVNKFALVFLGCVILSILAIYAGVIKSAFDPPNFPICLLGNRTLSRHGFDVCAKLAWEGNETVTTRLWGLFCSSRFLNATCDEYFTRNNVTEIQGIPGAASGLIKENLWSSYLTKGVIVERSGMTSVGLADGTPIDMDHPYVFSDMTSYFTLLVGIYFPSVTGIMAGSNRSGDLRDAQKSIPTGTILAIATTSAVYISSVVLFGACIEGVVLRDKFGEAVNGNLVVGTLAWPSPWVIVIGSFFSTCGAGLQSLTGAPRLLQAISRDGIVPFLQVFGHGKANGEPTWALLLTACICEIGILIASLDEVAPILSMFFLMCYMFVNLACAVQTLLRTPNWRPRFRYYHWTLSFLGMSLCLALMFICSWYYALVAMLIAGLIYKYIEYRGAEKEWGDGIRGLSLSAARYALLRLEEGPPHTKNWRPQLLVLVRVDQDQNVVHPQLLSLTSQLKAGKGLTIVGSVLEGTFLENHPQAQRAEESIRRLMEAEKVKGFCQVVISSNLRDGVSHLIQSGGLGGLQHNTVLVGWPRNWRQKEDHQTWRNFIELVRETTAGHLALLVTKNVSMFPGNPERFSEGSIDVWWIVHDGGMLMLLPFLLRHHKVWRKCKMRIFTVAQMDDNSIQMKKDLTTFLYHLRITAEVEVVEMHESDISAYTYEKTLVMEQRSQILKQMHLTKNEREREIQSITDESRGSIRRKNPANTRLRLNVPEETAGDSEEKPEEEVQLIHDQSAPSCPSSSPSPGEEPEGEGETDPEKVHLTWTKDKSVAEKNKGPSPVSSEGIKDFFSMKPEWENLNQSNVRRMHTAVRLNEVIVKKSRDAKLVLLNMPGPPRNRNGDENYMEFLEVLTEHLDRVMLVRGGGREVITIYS
# KCC2 secondary – KCC2 (human) modulation, secondary assay; normalised thallium flux (F/F0 slope) at 10 µM; 3,700 tested, 15% active; shares compounds with Cl transport mod; HEK293-KCC2, thallium flux, FluoZin2 fluorescence; stronger effect = higher value;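 active means thallium flux slope above the same plate's solvent-only control mean plus 3 SD; inconclusive means the two replicate wells disagree; inactive means no significant difference from solvent-only control wells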
# KCC2 bumet counter – thallium flux persisting under bumetanide in KCC2 cells, counter-screen secondary assay | 3,700 tested, 49% active | shares compounds with Cl transport mod | HEK293-KCC2 + bumetanide/ouabain, thallium flux FluoZin2; stronger effect = higher value | AID 1714 | normalized thallium flux at 10 µM;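 active means thallium entry rate above the same plate's blocked-transporter control wells by more than 3 SD; inconclusive means the two repeat wells disagree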;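 further: raw slope of fluorescence over initial fluorescence between 10 and 20 s after thallium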
# KCC2 sec2 – confirmation of human KCC2 transport modulators. shares compounds with Cl transport mod. HEK293-KCC2, thallium flux FluoZin2 fluorescence; actives lie on both sides; F/F0 rise rate, 10–20 s post-thallium. normalized thallium flux at 10 µM. 3,700 tested, 23% active;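 active means thallium flux slope more than 3 SD above or below the plate's solvent-only control mean, mostly below; inconclusive means the two repeat wells disagreed; inactive means no significant shift from solvent-only controls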;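 further: raw slope with 0.1% DMSO as baseline and bumetanide as block control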
# HEK293 Tl flux – parental HEK flux effect, counter-screen; thallium flux rate (normalised fluorescence) at 10 µM; HEK293 parental cells, thallium flux FluoZin2, ouabain; baseline-ratio fluorescence slope, 10–20 s after thallium; 3,700 tested, 46% active; shares compounds with Cl transport mod;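 active means thallium flux rate significantly above the same plate's solvent-only control wells, beyond their mean plus 3 SD; inconclusive means the two replicate wells gave conflicting results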
# KCC2 retest ouab – modulates human KCC2 on retest with ouabain. shares compounds with Cl transport mod. HEK293-KCC2, thallium flux FluoZin2 fluorescence; bidirectional: low = inhibitor, high = activator. raw Tl+ flux slope (below DMSO = inhibition, above = activation) at 10 µM. 3,700 tested, 48% active. AID 1717;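 active means thallium flux slope beyond 3 SD from same-plate DMSO control mean in most replicates, usually higher, sometimes lower; inconclusive means repeat tests gave conflicting results; inactive means no significant difference from controls in most replicates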;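 further: slope of initial-normalized fluorescence between seconds 10 and 20 after thallium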
# HEK293 Tl flux2 – acts in parental HEK cells, second KCC2 counter-screen | thallium flux slope at 10 µM | 3,700 tested, 33% active | HEK293 parental, thallium flux FluoZin-2 fluorescence slope | shares compounds with Cl transport mod | AID 1718;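 active means thallium flux slope above the same plate's solvent-control mean plus 3 SD in both duplicate wells; inconclusive means duplicate wells that disagreed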;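 further: run without ouabain in cells lacking the KCC2 cotransporter; slope of fluorescence scaled to its starting value between 10 and 20 s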
# * = called active by the depositor; i = inactive; ? = inconclusive; nt = no result shown.
SMILES,HSV augment,ROMK mod,Measles CPE,Arbovirus anti,Cl transport mod,KCC2 secondary,KCC2 bumet counter,KCC2 sec2,HEK293 Tl flux,KCC2 retest ouab,HEK293 Tl flux2
CCc1ccccc1Nc1nc(N)nc(COC(=O)c2cccn2C)n1,i,0.00791,78.0*,1.8,-5.57*,0.00641,0.0035,0.0284,0.00715,0.0164,0.00963
Fc1cccc(NC(=S)NCCCN2CCOCC2)c1,i,nt,3.3,9.0,0.398,nt,nt,nt,nt,nt,nt
CC1CCCN(S(=O)(=O)c2ccc(NC(=O)CCN3C(=O)c4ccccc4C3=O)cc2)C1 (stereo unspecified),i,nt,27.5,-1.0,0.023,0.00973,?,0.0331,0.00777,0.0205,0.0109
COc1ccc(N=Nc2ccc(O)c3ncccc23)cc1,i,nt,nt,nt,32*,0.0188,0.0344*,0.0319,0.02*,0.0269*,0.0189*
Cc1cc(-c2n[nH]c(=S)n2/N=C/c2ccc(C)o2)n[nH]1,i,nt,nt,nt,-0.311,nt,nt,nt,nt,nt,nt
CC(=O)Nc1ccccc1NC(=O)c1ccc(C)c(C)c1,i,-0.304,nt,-1.6,nt,nt,nt,nt,nt,nt,nt
Cc1ccc(O)c(C2=NNC(c3ccc(Cl)cc3)C2)c1 (stereo unspecified),i,nt,nt,nt,8.55*,0.00936,0.0156*,0.0335,0.0134*,0.0265,?
CCc1nn(C(C)C(=O)N2CCc3ccccc3C2)c(=O)c2cc3occc3n12 (stereo unspecified),i,nt,6.0,2.6,-5.93*,?,0.00414,0.0222*,0.0061*,0.0122*,?
COc1cc(/C=C(\C#N)C(=O)NCCc2ccccc2)cc(OC)c1O,?,-2.7,nt,-3.7,-6.22*,0.00558,3.98e-05*,0.0198*,0.00444*,0.00912*,?
O=C(CSc1ccccn1)Nc1cccc(NC(=O)CSc2ccccn2)n1,i,1.25,2.2,-0.9,nt,?,?,0.0319,0.00698,0.0205,0.0101
O=C(NCc1ccco1)/C(=C\c1cccs1)NC(=O)c1ccco1,i,-1.55,nt,1.6,0.00926,nt,nt,nt,nt,nt,nt
Cc1cc(C(=O)NC(Cc2ccccc2)C(=O)O)c(C)o1 (stereo unspecified),i,-0.174,nt,nt,-0.11,nt,nt,nt,nt,nt,nt
CCCCN(Cc1cc2cccc(C)c2[nH]c1=O)S(C)(=O)=O,i,nt,nt,nt,0.076,nt,nt,nt,nt,nt,nt
Cc1nn(CC(=O)O)c2ccccc12,i,nt,1.8,5.6,6.56*,0.0093,0.00643,0.0285,0.0076,0.0563,0.00947
CN(C(=O)CSc1nc2cc([N+](=O)[O-])ccc2n1-c1ccc(F)cc1)C1CCS(=O)(=O)C1 (stereo unspecified),i,0.0531,4.1,-11.6,4.93*,0.0097,0.0229*,0.032,0.0138*,?,0.0115*
COc1cc2c(cc1NC(=O)CSc1ccccn1)oc1ccccc12,nt,0.332,8.3,-9.8,-4.83*,0.00796,0.00592,0.0284,0.00702,0.019,0.00855
COc1cc(OC)c(C2=NOC(C(=O)N3CCc4ccccc4C3)C2)cc1Cl (stereo unspecified),i,nt,4.7,-0.2,-3.15*,0.00571,0.00385,0.0237*,0.00741,?,0.00918
O=C(N/N=C/C1=C(N2CCOCC2)C(=C\c2ccccc2)/CC1)Nc1ccccc1,i,nt,9.2,-10.8,-0.888,nt,nt,nt,nt,nt,nt
CC(C)(C)Nc1nc(OCC(F)(F)F)nc(OCC(F)(F)F)n1,i,nt,12.3,1.0,-2.76*,0.00756,0.00695,0.0263,0.00672,0.0149*,0.0101
CCN(CC)C(=S)NC(=O)Cc1ccccc1,i,-0.195,nt,6.5,0.974,nt,nt,nt,nt,nt,nt
CCOC(=O)N=Nc1c(O)n(CC)c2ccccc12,i,-0.399,3.2,-4.4,-0.14,nt,nt,nt,nt,nt,nt
CCc1ccc(OCCNC(=O)c2ccccc2SCc2ccc(F)cc2)cc1,nt,-0.904,8.4,2.5,-8.79*,0.00816,0.00647,0.0234*,0.00649,0.0131*,0.0093
C=CCSc1ncnc2sc(C)c(C)c12,i,nt,5.7,-7.3,4.79*,0.0112,0.0229*,0.0343,0.0132*,0.0248,0.0129*
CCN(Cc1ccccc1)S(=O)(=O)c1ccc(C(=O)Nc2nnc(C3CC3)o2)cc1,i,nt,3.8,-6.6,3.62*,0.0117,0.019*,0.0338,?,?,0.0118
COc1ccc(C)cc1N=Nc1ccc(O)c2ncccc12,i,-0.0182,nt,-16.4,21.3*,0.0069,0.0349*,0.0389*,0.0212*,0.0352*,0.0226*
SMILES,HSV augment,ROMK mod,Measles CPE,Arbovirus anti,Cl transport mod,KCC2 secondary,KCC2 bumet counter,KCC2 sec2,HEK293 Tl flux,KCC2 retest ouab,HEK293 Tl flux2
O=C(Nc1c2c(nn1-c1ccc(F)cc1)CS(=O)(=O)C2)c1ccc(S(=O)(=O)N2CCOCC2)cc1,i,-0.266,nt,-0.5,1.35,nt,nt,nt,nt,nt,nt
NNC(=O)Cn1c(SCc2ccccc2)nc2ccccc21,i,-0.0828,3.0,-5.7,-3.27*,0.0074,0.00452,0.0299,0.00745,0.0184,0.00985
Cc1nc2ccccc2n1CC(=O)NN,i,0.726,nt,1.7,0.601,nt,nt,nt,nt,nt,nt
Cc1nnsc1-c1onc(C)c1C(=O)O/N=C/c1ccc(Cl)cc1,i,nt,nt,nt,-0.326,nt,nt,nt,nt,nt,nt
C=CCn1c(-c2ccccc2)c[nH]c1=S,i,nt,5.5,3.3,0.177,nt,nt,nt,nt,nt,nt
CCCCc1ccc(NC(=S)N2CCCC(C)C2)cc1 (stereo unspecified),i,-0.425,nt,9.4,-0.302,nt,nt,nt,nt,nt,nt
Cc1ccsc1C(=O)Nc1nnc(-c2ccco2)o1,i,nt,6.9,-17.4,nt,0.0135*,0.0257*,0.0323,0.0147*,0.0303*,0.0107*
O=C1/C(=C/c2ccncc2)CCc2ccccc21,i,-1.68,nt,nt,-1.05,nt,nt,nt,nt,nt,nt
Cc1ccc(NC(=O)C(=O)NCCN2CCN(S(=O)(=O)c3ccccc3)CC2)cc1C,i,0.0201,nt,22.0,1.31,nt,nt,nt,nt,nt,nt
Cc1ccc(-c2csc(NC(=O)c3ccc(-c4ccccc4)cc3)n2)o1,i,nt,9.4,13.3,nt,nt,nt,nt,nt,nt,nt
CCCCCN1C/C=C\C(c2ccc(OC)cc2)N(Cc2ccc(F)cc2)C(=O)C1 (stereo unspecified),i,nt,nt,nt,-2.52*,0.00962,0.00486,?,0.00702,0.017*,0.00987
CCOC(=O)c1ccc(N2CN(C3CCCCC3)CNC2=S)cc1,i,0.295,5.3,-7.5,-0.0511,0.00733,0.00489,0.0302,0.00848,0.0186,0.0117
C=CCn1cc(C(=O)OCC)c(=O)c2ccc(F)cc21,i,-0.246,nt,4.1,0.128,nt,nt,nt,nt,nt,nt
O=C(NCC1CCCO1)C1CCN(C2CCN(C3CCCCCC3)CC2)CC1 (stereo unspecified),i,-0.888,nt,-5.3,0.92,nt,nt,nt,nt,nt,nt
